From PubChem BioAssay (Tox21)
Inconclusive results are not listed. Active and inactive are the calls of the source. Unless noted, the call rests on the fitted dose curve; in most records, active means well fitted curve in the direction sought with a large enough effect in the repeat runs; inconclusive means weak or mixed curves; inactive means no such curve, though single readings can be large; an effect the other way counts as inactive or inconclusive.

Experiments:
[1] = qHTS assay to identify small molecule agonists of the vitamin D receptor (VDR) signaling pathway - cell viability counter screen (AID 743224); further: series mostly up to about 63 µM; on the % scale 0 is the no-effect control and ±100 the full control effect; nearly all actives have a fitted effect of over 50% in size
Summary of the method: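 VDR-bla cell line, quantitative HTS format; 16 h compound incubation (37C, 5% CO2); ATP-based CellTiter-Glo luminescence measured in the reporter assay wells.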

[2] = qHTS assay to identify small molecule antagonists of the vitamin D receptor (VDR) signaling pathway - cell viability counter screen (AID 743225); further: on the % scale 0 is the no-effect control and ±100 the full control effect; nearly all actives have a fitted effect of over 50% in size
Summary of the method: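 VDR-bla HEK 293T cells, 4 h pre-incubation at 37C, then compound plus 1-alpha,25-dihydroxyvitamin D3 (3 nM final) for 16 h. After the beta-lactamase FRET read, CellTiter-Glo was added to the same wells; luminescence after 30 min at room temperature.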

[3] = qHTS assay to identify small molecule agonists of the NFkB signaling pathway (AID 1159509; active means well fitted curve in the direction sought with a large enough effect in the signal ratio in the repeat runs, not every such curve was filed as active; the % refers to the signal ratio; further: series mostly up to about 61 µM; on the % scale 0 is the no-effect control and ±100 the full control effect)
Summary of the method: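 NFkB-bla ME-180 cells carry a beta-lactamase reporter under an NF-kB response element. They were plated overnight, then exposed to compounds for 5 h at 37 C. Read-out is LiveBLAzer FRET after 1.5 hr at room temperature (405 nm excitation; 460/530 nm emission).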

[4] = qHTS assay to identify small molecule agonists of the NFkB signaling pathway - cell viability counter screen (AID 1159515; calls by dose curve; further: series mostly up to about 61 µM; on the % scale 0 is the no-effect control and ±100 the full control effect; nearly all actives have a fitted effect of over 55% in size)
Summary of the method: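 Viability in NFkB-bla ME-180 cells was measured by CellTiter-Glo luminescence, 30 min room temperature, in wells already treated 5 hr with compounds and read for reporter FRET.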

[5] = qHTS assay to identify small molecule agonists of the endoplasmic reticulum stress response signaling pathway (AID 1159516; active means well fitted activation curve with a large enough effect in the signal ratio in the repeat runs, not every such curve was filed as active; the % refers to the signal ratio; further: on the % scale 0 is the no-effect control and ±100 the full control effect)
Summary of the method: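 ER stress element reporter (bla) in HeLa. 1,500 cells/well, overnight attachment; 5 hr compound; 2 hr RT substrate; dual-emission fluorescence.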

[6] = qHTS assay to identify small molecule agonists of the endoplasmic reticulum stress response signaling pathway - cell viability counter screen (AID 1159517; calls by dose curve;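 further: HeLa cells carrying an ER stress response element beta-lactamase reporter; series mostly up to about 61 µM; on the % scale 0 is the no-effect control and ±100 the full control effect; nearly all actives have a fitted effect of over 50% in size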)
Summary of the method: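 CellTiter-Glo was added to wells already read for beta-lactamase FRET, and luminescence was recorded 30 min later. Cells: ESRE-bla HeLa, 1,500 per well, compound exposure 5 hr at 37 C.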

[7] = qHTS assay to identify small molecule antagonists of the retinoid-related orphan receptor gamma (ROR-gamma) signaling pathway - cell viability counter screen (AID 1159520); further: on the % scale 0 is the no-effect control and ±100 the full control effect; nearly all actives have a fitted effect of over 50% in size
Summary of the method: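 Tet-on ROR gamma CHO cells (1,000/well) were plated 4 hr, given compounds in DMSO for 2 hr at 37 C, then induced with 1 uM final doxycycline for 16 hr. Viability was read as ATP by CellTiter-Glo luminescence after 30 min.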

[8] = target: Nuclear receptor ROR-gamma (Homo sapiens) (UniProt P51449); assay: qHTS assay to identify small molecule antagonists of the retinoid-related orphan receptor gamma (ROR-gamma) signaling pathway (AID 1159521)
Summary of the method: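 Tet-on RORγ CHO cells carrying a ROR response element–luciferase reporter were pretreated with compounds for 2 h, then induced with 1 uM (final) doxycycline hyclate for 16 h at 37 C. Antagonism was read as decreased ONE-Glo luminescence.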

[9] = qHTS assay to identify small molecule agonists of the AP-1 signaling pathway - cell viability counter screen (AID 1159525; calls by dose curve; further: nearly all actives have a fitted effect of over 55% in size)
Summary of the method: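 ME-180 AP-1-bla, 2500 cells/well, Opti-MEM + 0.5% dialyzed FBS; overnight 37 °C; cpd 15-pt titration, 5 h 37 °C; CellTiter-Glo 30 min RT; luminescence read; normalised to TOAB and DMSO controls.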

[10] = qHTS assay to identify small molecule agonists of the AP-1 signaling pathway (AID 1159526; calls by dose curve; further: on the % scale 0 is the no-effect control and ±100 the full control effect)
[11] = target: Retinoic acid receptor RXR-alpha (Homo sapiens) (UniProt P19793); assay: qHTS assay to identify small molecule agonists of the RXR signaling pathway (AID 1159527; calls by dose curve; further: on the % scale 0 is the no-effect control and ±100 the full control effect; nearly all actives have a fitted effect of over 35% in size)
Summary of the method: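 GeneBLAzer RXR-alpha-UAS-bla HEK 293T cells in medium with 2% charcoal-stripped FBS, pre-incubated 5 hr at 37 C, then exposed to compounds 16 hr. Beta-lactamase reporter read by FRET substrate, 2 hr room temperature, 460/530 nm emission.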

[12] = qHTS assay to identify small molecule agonists of the RXR signaling pathway - cell viability counter screen (AID 1159529)
Summary of the method: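 RXR-alpha-UAS-bla HEK 293T cells in medium with 2% charcoal-stripped FBS were preincubated 5 hr, then exposed to compounds for 16 hr at 37 C. Viability was read as CellTiter-Glo luminescence after 30 min at room temperature.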

[13] = qHTS assay to identify small molecule antagonists of the retinoid acid receptor (RAR) signaling pathway - cell viability counter screen (AID 1159551); further: on the % scale 0 is the no-effect control and ±100 the full control effect; nearly all actives have a fitted effect of over 35% in size
Summary of the method: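 Following overnight attachment, C3RL4 reporter cells received DMSO-dissolved compounds and then retinol (1 uM final). Six hours later at 37 C, ATP content was measured by CellTiter-Glo luminescence.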

[14] = qHTS assay to identify small molecule antagonists of the retinoic acid receptor (RAR) signaling pathway (AID 1159552)
Summary of the method: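 RARE-luc C3RL4 cells; cpds + 1 uM (final) retinol, 6 hr, 37 C/5% CO2; luciferase reagent, 30 min RT, luminescence readout. Inhibitors of retinol-driven signal scored.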

[15] = qHTS assay to identify small molecule agonists of the retinoic acid receptor (RAR) signaling pathway (AID 1159553); further: on the % scale 0 is the no-effect control and ±100 the full control effect
Summary of the method: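 Cell line C3RL4, RARE luciferase reporter. Treatment: compounds in DMSO, 6 hr, 37 C, 5% CO2, after overnight plating. Detection: luminescence, 30 min RT after reagent.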

Sequence of Retinoic acid receptor RXR-alpha (Homo sapiens) (P19793 whole entry, looked up): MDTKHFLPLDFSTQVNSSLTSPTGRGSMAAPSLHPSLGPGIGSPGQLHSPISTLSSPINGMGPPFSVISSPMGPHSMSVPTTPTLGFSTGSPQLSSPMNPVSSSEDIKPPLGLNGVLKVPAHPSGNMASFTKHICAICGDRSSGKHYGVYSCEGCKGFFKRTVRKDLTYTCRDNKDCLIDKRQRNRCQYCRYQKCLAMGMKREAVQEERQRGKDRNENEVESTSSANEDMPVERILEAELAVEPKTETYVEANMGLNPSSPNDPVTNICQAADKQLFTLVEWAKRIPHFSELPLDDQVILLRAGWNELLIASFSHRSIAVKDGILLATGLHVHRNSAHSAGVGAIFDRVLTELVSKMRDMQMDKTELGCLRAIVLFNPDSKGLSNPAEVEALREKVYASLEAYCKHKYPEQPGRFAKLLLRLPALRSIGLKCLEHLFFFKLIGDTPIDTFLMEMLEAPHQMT

O=C(O)CCCc1ccccc1
inactive: Potency [1] | Potency [2] | outcome [3] | outcome [4] | outcome [5] | outcome [6] | outcome [7] | Potency [8] | Potency [9] | outcome [10] | Potency [11] | Potency [12] | outcome [13] | Potency [14] | Potency [15]

O=c1cc(CO)occ1O
inactive: Potency [1] | Potency [2] | outcome [3] | outcome [4] | outcome [5] | outcome [6] | outcome [7] | Potency [8] | Potency [9] | outcome [10] | Potency [11] | Potency [12] | outcome [13] | Potency [14] | Potency [15]

N=C(N)c1ccc(OCCCOc2ccc(C(=N)N)cc2)cc1
inactive: Potency [1] | Potency [2] | outcome [3] | outcome [4] | outcome [5] | outcome [6] | outcome [7] | Potency [8] | Potency [9] | outcome [10] | Potency [11] | Potency [12] | outcome [13] | Potency [14] | Potency [15]

CCOC(C)(C)C
inactive: Potency [1] | Potency [2] | outcome [3] | outcome [4] | outcome [5] | outcome [6] | outcome [7] | Potency [8] | Potency [9] | outcome [10] | Potency [11] | Potency [12] | outcome [13] | Potency [14] | Potency [15]

CN1CCCC1
inactive: Potency [1] | Potency [2] | outcome [3] | outcome [4] | outcome [5] | outcome [6] | outcome [7] | Potency [8] | Potency [9] | outcome [10] | Potency [11] | Potency [12] | outcome [13] | Potency [14] | Potency [15]

CC(C)(CC(=O)O)C(=O)O
inactive: Potency [1] | Potency [2] | outcome [3] | outcome [4] | outcome [5] | outcome [6] | outcome [7] | Potency [8] | Potency [9] | outcome [10] | Potency [11] | Potency [12] | outcome [13] | Potency [14] | Potency [15]

CN(C)CCCSc1ccccc1NC(=O)/C=C/c1ccccc1
inactive: Potency [1] | Potency [2] | outcome [3] | outcome [4] | outcome [5] | outcome [6] | outcome [7] | Potency [8] | Potency [9] | outcome [10] | Potency [11] | Potency [12] | outcome [13] | Potency [14] | Potency [15]

O=S(O)CO
inactive: Potency [1] | Potency [2] | outcome [3] | outcome [4] | outcome [5] | outcome [6] | outcome [7] | Potency [8] | Potency [9] | outcome [10] | Potency [11] | Potency [12] | outcome [13] | Potency [14] | Potency [15]

CCc1nccnc1CC
inactive: Potency [1] | Potency [2] | outcome [3] | outcome [4] | outcome [5] | outcome [6] | activity, negative = cytotoxicity [7] -7.52% [at 19 µM] | Potency [8] | viability change, negative = cytotoxic [9] -1.96% [at 15.8 µM] | outcome [10] | Potency [11] | Potency [12] | activity change, negative = cytotoxicity [13] 1.72% [at 19 µM] | activity, negative = inhibition [14] 7.06% [at 19 µM] | Potency [15]

O=C(O)COc1nn(Cc2ccccc2)c2ccccc12
inactive: Potency [1] | Potency [2] | outcome [3] | outcome [4] | outcome [5] | outcome [6] | outcome [7] | Potency [8] | Potency [9] | outcome [10] | Potency [11] | Potency [12] | outcome [13] | Potency [14] | Potency [15]

CN(C)CCCNCCCN(C)C
inactive: Potency [1] | outcome [3] | outcome [4] | outcome [5] | outcome [6] | outcome [7] | Potency [8] | Potency [9] | outcome [10] | Potency [11] | Potency [12] | outcome [13] | Potency [14] | Potency [15]

C=C(C)C(=O)OCCCCCCCC(C)C
inactive: Potency [1] | Potency [2] | outcome [3] | outcome [4] | outcome [5] | outcome [6] | outcome [7] | Potency [8] | Potency [9] | outcome [10] | Potency [11] | Potency [12] | outcome [13] | Potency [14] | Potency [15]

CCCCCCCCCCCCCCCCC
inactive: Potency [1] | Potency [2] | outcome [3] | outcome [4] | outcome [5] | outcome [6] | outcome [7] | Potency [8] | Potency [9] | outcome [10] | Potency [11] | Potency [12] | outcome [13] | Potency [14] | Potency [15]

FC(F)OC(Cl)C(F)(F)F (configuration not stated)
inactive: Potency [1] | Potency [2] | outcome [3] | outcome [4] | outcome [5] | outcome [6] | outcome [7] | Potency [8] | Potency [9] | outcome [10] | Potency [11] | Potency [12] | outcome [13] | Potency [14] | Potency [15]

CCOC(=O)c1ccc(C)cc1
inactive: Potency [1] | Potency [2] | outcome [3] | outcome [4] | outcome [5] | outcome [6] | outcome [7] | Potency [8] | Potency [9] | outcome [10] | Potency [11] | Potency [12] | outcome [13] | Potency [14] | Potency [15]

COc1ccc2c(c1)CCCC2=O
inactive: Potency [1] | Potency [2] | outcome [3] | outcome [4] | outcome [5] | outcome [6] | outcome [7] | Potency [8] | Potency [9] | outcome [10] | Potency [11] | Potency [12] | outcome [13] | Potency [14] | Potency [15]

CC(C)CNCC(C)C
inactive: Potency [2] | outcome [3] | outcome [4] | outcome [5] | outcome [6] | outcome [7] | Potency [8] | Potency [9] | outcome [10] | Potency [11] | Potency [12] | outcome [13] | Potency [14] | Potency [15]

C=C[Si](OC(=C)C)(OC(=C)C)OC(=C)C
inactive: Potency [2] | outcome [3] | outcome [4] | outcome [5] | outcome [6] | outcome [7] | Potency [8] | Potency [9] | outcome [10] | Potency [11] | Potency [12] | outcome [13] | Potency [14] | Potency [15]

ClC(Cl)(Br)Br
inactive: Potency [1] | Potency [2] | outcome [3] | outcome [4] | outcome [5] | outcome [6] | outcome [7] | Potency [8] | Potency [9] | outcome [10] | Potency [11] | Potency [12] | outcome [13] | Potency [14] | Potency [15]
